These results are taken from PubChem BioAssay (Tox21).

Results filed as inconclusive are left out. Entries that show only a call come without a potency. Unmarked numbers belong to inactive results. Active and inactive are the calls of the source. The call rests on the fitted dose curve; in most records, active means well fitted inhibition curve with a large enough effect in the signal ratio in the repeat runs (not every such curve was filed as active); inconclusive means weak or mixed curves; inactive means flat fitted curve, though single readings scatter; the % refers to the signal ratio.
Potency means the concentration at half of the fitted maximal effect.

Sequence of Progesterone receptor (Homo sapiens) (P06401 whole entry, looked up): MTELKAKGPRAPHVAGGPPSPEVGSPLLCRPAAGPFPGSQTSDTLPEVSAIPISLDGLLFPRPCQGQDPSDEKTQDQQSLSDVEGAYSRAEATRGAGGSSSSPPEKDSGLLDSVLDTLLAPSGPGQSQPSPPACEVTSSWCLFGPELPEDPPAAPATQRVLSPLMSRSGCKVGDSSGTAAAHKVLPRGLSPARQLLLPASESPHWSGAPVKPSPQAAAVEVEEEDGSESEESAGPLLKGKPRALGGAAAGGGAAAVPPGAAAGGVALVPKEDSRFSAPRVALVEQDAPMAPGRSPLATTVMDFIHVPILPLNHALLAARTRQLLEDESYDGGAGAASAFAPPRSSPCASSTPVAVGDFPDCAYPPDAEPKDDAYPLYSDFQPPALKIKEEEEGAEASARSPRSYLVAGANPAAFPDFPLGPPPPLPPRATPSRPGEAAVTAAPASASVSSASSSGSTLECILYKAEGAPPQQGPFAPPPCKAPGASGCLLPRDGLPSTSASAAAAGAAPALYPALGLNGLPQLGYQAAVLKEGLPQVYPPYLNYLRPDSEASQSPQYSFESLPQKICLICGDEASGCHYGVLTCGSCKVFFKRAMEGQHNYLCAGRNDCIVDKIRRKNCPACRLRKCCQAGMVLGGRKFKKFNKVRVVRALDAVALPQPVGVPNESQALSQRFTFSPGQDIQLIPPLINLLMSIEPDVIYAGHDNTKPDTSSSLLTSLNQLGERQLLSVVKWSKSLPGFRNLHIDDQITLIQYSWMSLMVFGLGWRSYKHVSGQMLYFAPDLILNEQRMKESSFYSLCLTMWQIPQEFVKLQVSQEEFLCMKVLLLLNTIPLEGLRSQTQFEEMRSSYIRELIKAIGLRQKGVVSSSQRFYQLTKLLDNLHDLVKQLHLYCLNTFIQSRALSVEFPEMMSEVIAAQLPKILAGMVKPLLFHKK

The target in this experiment is Progesterone receptor (Homo sapiens) (UniProt P06401). The experiment is described as follows: qHTS assay to identify small molecule antagonists of the progesterone receptor (PR) signaling pathway (AID 1346795). The note with it: PR-UAS-bla HEK293T, beta-lactamase FRET ratio, 16 h; series mostly up to 92.4 µM. An excerpt:
National Center for Advancing Translational Sciences [NCATS]
NIH Chemical Genomics Center [NCGC]
U.S. Environmental Protection Agency [EPA]
National Institutes of Environmental Health Sciences [NIEHS]
National Toxicology Program [NTP]
U.S. Food and Drug Administration [FDA]
Progesterone receptor (PR), a nuclear hormone receptor, plays an important role in development, metabolic homeostasis and reproduction. […] Endocrine disrupting chemicals (EDCs) and their interactions with steroid hormone receptors like PR causes disruption of normal endocrine function. To identify the compounds that inhibit PR signaling, a PR-UAS-bla GripTite cell line i.e. PR-UAS-bla HEK293T (Invitrogen, Carlsbad, CA, USA) containing a beta-lactamase reporter gene under the control of an Upstream Activator Sequence (UAS) was used to screen Tox21 10K compound library.
Tox21 Assay Protocol Summary:
PR-UAS-bla HEK293T cells were dispensed at 3,000 cells/4 uL of assay medium containing 2% charcoal stripped FBS per well into black wall/clear-bottom 1536-well plates using a Multidrop Combi (ThermoFisher Scientific, Waltham, MA) dispenser. After the assay plates were incubated at a 37C and 5% CO2 for 6 hr, 23 nL of compounds dissolved in DMSO, positive controls or DMSO only was transferred to the assay plate by a Pintool station (Kalypsys, San Diego, CA), followed by addition of 1 uL (1nM as final concentration) of Promegestone (R5020) in assay medium using a BioRAPTR FRD (Flying Reagent Dispenser, Aurora Discovery, San Diego, CA). The plates were incubated at 37C and 5% CO2 for 16 hr. Then 1 uL of LiveBLAzer B/G FRET substrate was added using a FRD. After the plates were incubated at room temperature for 2 hours, fluorescence intensity was measured by an Envision plate reader (PerkinElmer, Shelton, CT).
As to `Nc1ccc(S(=O)(=O)Nc2ccccc2)cc1`, the Potency result is “inactive”.
Consider `CCCCCCCC#N`, for which the Potency result is “inactive”.
As for `CO[C@@H]1[C@H](OC(=O)/C=C/C=C/C=C/C=C/C(=O)O)CC[C@]2(CO2)[C@H]1[C@@]1(C)O[C@@H]1CC=C(C)C`, the Potency result was “inactive”.
Still for that read-out and setting: to `CC(C)C[C@H]1C(=O)N2CCC[C@H]2[C@]2(O)O[C@](NC(=O)[C@@H]3C=C4c5cccc6[nH]c(Br)c(c56)C[C@H]4N(C)C3)(C(C)C)C(=O)N12` belongs “inactive”; to `C=C1C(=C/C=C2\CCC[C@]3(C)[C@@H]([C@H](C)/C=C/[C@@H](O)C4CC4)CC[C@@H]23)C[C@@H](O)C[C@@H]1O`, 11.9 µM (active); to `Nc1cc(C(=O)O)c(O)c(S(=O)(=O)O)c1`, “inactive”.
`CCOc1ccc(N=Nc2ccc(/C=C/c3ccc(N=Nc4ccc(OCC)cc4)cc3S(=O)(=O)O)c(S(=O)(=O)O)c2)cc1`: the Potency result is “inactive”.
Still for that read-out and setting: to `OCCN1CCN(CCCN2c3ccccc3C=Cc3ccccc32)CC1` belongs “inactive”.
The same measure, in the same setting: to `CCCCOC(=O)CCCCCCCC(=O)OCCCC` belongs “inactive”; to `CCOC(=O)Cc1cccc2ccccc12`, “inactive”; to `CCCCc1ncc(/C=C(\Cc2cccs2)C(=O)O)n1Cc1ccc(C(=O)O)cc1`, “inactive”.
The same measure, in the same setting: to `O=C(CS)Nc1ccccc1` belongs “inactive”; to `CCC(C)(C)CC`, “inactive”; to `Cc1cccc(C)c1NC(=O)CN(CC(=O)O)CC(=O)O`, “inactive”.
Regarding `O=C(O)c1ccc(-n2nc(-c3ccccc3O)nc2-c2ccccc2O)cc1`, the Potency was 6.68 µM (active).
On to `CCCCNc1ccc(C(=O)OCCOCCOCCOCCOCCOCCOCCOCCOCCOC)cc1`, for which the Potency result was “inactive”.
Same read-out and setting: to `O=S(=O)(Oc1ccc(Cl)cc1)c1ccccc1` belongs 24.3 µM (active).
The same measure, in the same setting: to `C=C(C)C(=O)OCCO` belongs “inactive”; to `CC[N+]1(CC)CCC(=C(c2ccccc2)c2ccccc2)C1C` (stereo not given), “inactive”.
`CN(C)c1ccc(/C=C/c2ccc([N+](=O)[O-])cc2)cc1`: the activity change, negative = inhibition was -17.2% [at 8.39 µM].
Take `CCOC(=O)c1cccnc1`: the Potency entry was “inactive”.
As to `CCN(CC)CCNC(=O)c1cc(Br)c(N)cc1OC`, the Potency result is “inactive”.
For `CCN(CC)CCOC(=O)C(c1ccccc1)C1CCCCC1` (stereo not given), the Potency entry is “inactive”.
For the compound `CN(C)CCN(Cc1ccsc1)c1ccccn1`, the Potency entry was “inactive”.
With `CC1=CC[C@H](C(C)C)C=C1`, the Potency result is “inactive”.
In the case of `C=C(C)C(=O)OCCOCC`, the Potency result is “inactive”.
On the same count and under the same terms, to `CN(C)CCN(Cc1ccc(Cl)cc1)c1ccccn1` belongs “inactive”.
In the case of `C/C=C/C(=O)CC`, the activity change, negative = inhibition was -21.4% [at 18.9 µM].
For the compound `O=C1[C@H]2CCCC[C@H]2C(=O)N1CCCCN1CCN(c2nsc3ccccc23)CC1`, the Potency result is “inactive”.
Still for that read-out and setting: to `CCNc1cc(O)ccc1C` belongs “inactive”; to `O=C1c2ccccc2S(=O)(=O)N1CCCCN1CCN(c2ncccn2)CC1`, “inactive”; to `C[N+]1(C)CCC(OC(=O)C(O)(c2ccccc2)C2CCCC2)C1` (stereo not given), “inactive”.
As to `O=CC1CC=CCC1` (stereo not given), the Potency entry is “inactive”.
The same measure, in the same setting: to `CCCCC` belongs “inactive”.
Still for that read-out and setting: to `CCC(CC)Nc1ccc(C)c(C)c1` belongs “inactive”.
With `CCCCCCCC/C=C\CCCCCCCC(=O)OCC`, the Potency entry is “inactive”.
With `CCCCCCCCCCCCCCCCCCOS(=O)(=O)O`, the Potency result was “inactive”.
With `Nc1c(CC(=O)O)cccc1C(=O)c1ccc(Br)cc1`, the Potency result was “inactive”.
`CCOC(=O)NCCOc1ccc(Oc2ccccc2)cc1`: the Potency is 17.2 µM (active).
Same read-out and setting: to `Cc1ccc(C(C)OC(=O)C2(C)CCC(C(=O)O)C2(C)C)cc1` (stereo not given) belongs “inactive”.
